Data published in PubChem BioAssay AID1159580 (chemical genetic matrix, 2015).
Hit rate of the full screen: of about 5,500 compounds, about 2,000 (36%) were called active. Roughly 18% stayed inconclusive and do not appear here. Some of the results follow. Unmarked numbers belong to inactive results. Cut-off read from the data, not from the text of the source: active = normalized growth mostly below about 0.91 (no sharp cut-off); inconclusive = no clear call, values can overlap the other calls; inactive = mostly above about 0.92.

Assay: chemical genetic growth profiling, strain panel (AID 1159580);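 note: tested at 20 µM; growth read once vehicle control cultures reached saturation at 30 °C; 1 = growth at the plate median or of vehicle wells; lower values mean less growth of the strain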
Details: S. cerevisiae deletion strains, growth OD

With `C[C@]12CCC3C(CC[C@H]4C[C@H](O)CC[C@]34C)C1CCC2=O` (stereo not given in full) the normalized growth (locus YHR030C, strain SLT2, active compounds read low) was 0.63 (active), the normalized growth (locus YHR079C, strain IRE1, active compounds read low) was 0.831 (active) and the normalized growth (locus YJL095W, strain BCK1, active compounds read low) was 0.736 (active). The normalized growth (locus YJR066W, strain TOR1, active compounds read low) was 0.815 (active), the normalized growth (locus YLR113W, strain HOG1, active compounds read low) was 0.912 and the normalized growth (locus YNL183C, strain NPR1, active compounds read low) was 0.837. It also gave a normalized growth (locus YOR231W, strain MKK1, active compounds read low) of 0.861 and a normalized growth (locus YPL256C, strain CLN2, active compounds read low) of 0.853.

`CC(C)CCCC(C)[C@H]1CCC2C3CC[C@H]4CC(=O)CC[C@]4(C)C3CC[C@@]21C` (stereo not given in full) gave a normalized growth (locus YAL021C, strain ccr4, active compounds read low) of 0.957, a normalized growth (locus YAL026C, strain drs2, active compounds read low) of 1 and a normalized growth (locus YAL030W, strain snc1, active compounds read low) of 0.996. For the same compound, the normalized growth (locus YBL061C, strain skt5, active compounds read low) was 0.998, the normalized growth (locus YBR009C, strain hhf1, active compounds read low) was 1.03 and the normalized growth (locus YBR023C, strain chs3, active compounds read low) was 0.989. It also gave a normalized growth (locus YBR171W, strain sec66, active compounds read low) of 0.991, a normalized growth (locus YBR231C, strain swc5, active compounds read low) of 1.01 and a normalized growth (locus YBR279W, strain paf1, active compounds read low) of 0.997. It also gave a normalized growth (locus YCL011C, strain gbp2, active compounds read low) of 0.975, a normalized growth (locus YCL016C, strain dcc1, active compounds read low) of 0.995 and a normalized growth (locus YCL061C, strain MRC1, active compounds read low) of 0.977. It also gave a normalized growth (locus YCL069W, strain vba3, active compounds read low) of 0.992, a normalized growth (locus YCR088W, strain abp1, active compounds read low) of 0.982 and a normalized growth (locus YDL005C, strain med2, active compounds read low) of 0.986. For the same compound, the normalized growth (locus YDL040C, strain nat1, active compounds read low) was 0.984, the normalized growth (locus YDR001C, strain nth1, active compounds read low) was 0.987 and the normalized growth (locus YDR069C, strain doa4, active compounds read low) was 0.993. It also gave a normalized growth (locus YDR137W, strain rgp1, active compounds read low) of 0.958, a normalized growth (locus YDR159W, strain sac3, active compounds read low) of 0.984 and a normalized growth (locus YDR195W, strain ref2) of 0.974. The normalized growth (locus YDR297W, strain sur2, active compounds read low) was 0.983, the normalized growth (locus YDR334W, strain swr1, active compounds read low) was 0.96 and the normalized growth (locus YDR335W, strain msn5, active compounds read low) was 0.97. For the same compound, the normalized growth (locus YDR392W, strain spt3, active compounds read low) was 0.97, the normalized growth (locus YEL003W, strain gim4, active compounds read low) was 0.981 and the normalized growth (locus YEL037C, strain rad23, active compounds read low) was 0.987. The normalized growth (locus YEL061C, strain CIN8 (second series), active compounds read low) was 0.98, the normalized growth (locus YER015W, strain faa2, active compounds read low) was 1.02 and the normalized growth (locus YER016W, strain bim1, active compounds read low) was 0.985. For the same compound, the normalized growth (locus YER111C, strain swi4, active compounds read low) was 0.995, the normalized growth (locus YER155C, strain BEM2 (second series), active compounds read low) was 1.01 and the normalized growth (locus YFR010W, strain ubp6, active compounds read low) was 0.969. It also gave a normalized growth (locus YGL167C, strain pmr1, active compounds read low) of 0.998, a normalized growth (locus YGL173C, strain kem1, active compounds read low) of 0.988 and a normalized growth (locus YGL227W, strain vid30, active compounds read low) of 0.994. For the same compound, the normalized growth (locus YGL240W, strain doc1, active compounds read low) was 1.03, the normalized growth (locus YGL253W, strain hxk2, active compounds read low) was 0.984 and the normalized growth (locus YHR013C, strain ard1, active compounds read low) was 0.972. It also gave a normalized growth (locus YHR027C, strain rpn1, active compounds read low) of 0.986, a normalized growth (locus YHR142W, strain chs7, active compounds read low) of 0.93 and a normalized growth (locus YJL092W, strain hpr5, active compounds read low) of 0.961. The normalized growth (locus YJL095W, strain BCK1 (second series), active compounds read low) was 1.01, the normalized growth (locus YJL115W, strain asf1, active compounds read low) was 0.971 and the normalized growth (locus YJL129C, strain trk1, active compounds read low) was 0.935. The normalized growth (locus YJL154C, strain vps35, active compounds read low) was 0.992, the normalized growth (locus YJL164C, strain tpk1, active compounds read low) was 0.979 and the normalized growth (locus YJL166W, strain qcr8, active compounds read low) was 0.992. It also gave a normalized growth (locus YJL187C, strain SWE1, active compounds read low) of 0.991, a normalized growth (locus YKL160W, strain elf1, active compounds read low) of 0.963 and a normalized growth (locus YKR026C, strain gcn3, active compounds read low) of 0.991. It also gave a normalized growth (locus YKR091W, strain srl3, active compounds read low) of 0.984, a normalized growth (locus YLL001W, strain dnm1, active compounds read low) of 0.987 and a normalized growth (locus YLL026W, active compounds read low) of 0.997. For the same compound, the normalized growth (locus YLL041C, strain sdh2, active compounds read low) was 0.979, the normalized growth (locus YLR027C, strain aat2, active compounds read low) was 0.988 and the normalized growth (locus YLR221C, strain rsa3, active compounds read low) was 0.962. The normalized growth (locus YLR258W, strain gsy2, active compounds read low) was 1.01, the normalized growth (locus YLR262C, strain YPT6 (second series), active compounds read low) was 1 and the normalized growth (locus YLR320W, strain mms22, active compounds read low) was 0.993. It also gave a normalized growth (locus YLR342W, strain FKS1, active compounds read low) of 0.993, a normalized growth (locus YLR357W, strain rsc2, active compounds read low) of 0.996 and a normalized growth (locus YLR370C, strain arc18, active compounds read low) of 0.98. The normalized growth (locus YLR384C, strain iki3, active compounds read low) was 0.996, the normalized growth (locus YML120C, strain ndi1, active compounds read low) was 0.949 and the normalized growth (locus YMR058W, strain fet3, active compounds read low) was 0.973. It also gave a normalized growth (locus YMR125W, strain sto1, active compounds read low) of 0.981, a normalized growth (locus YMR129W, active compounds read low) of 0.957 and a normalized growth (locus YMR205C, strain PFK2, active compounds read low) of 1.02. The normalized growth (locus YMR231W, strain pep5, active compounds read low) was 0.985, the normalized growth (locus YNL071W, strain lat1, active compounds read low) was 0.989 and the normalized growth (locus YNL209W, strain ssb2, active compounds read low) was 0.992. The normalized growth (locus YNL248C, strain rpa49, active compounds read low) was 0.935, the normalized growth (locus YNL322C, strain KRE1 (second series), active compounds read low) was 0.981 and the normalized growth (locus YNR049C, strain mso1, active compounds read low) was 0.986. For the same compound, the normalized growth (locus YOR001W, strain rrp6, active compounds read low) was 0.941, the normalized growth (locus YOR070C, strain gyp1, active compounds read low) was 0.994 and the normalized growth (locus YOR080W, strain dia2, active compounds read low) was 0.976. For the same compound, the normalized growth (locus YOR083W, strain WHI5, active compounds read low) was 0.952, the normalized growth (locus YOR106W, strain vam3, active compounds read low) was 0.974 and the normalized growth (locus YOR265W, strain rbl2, active compounds read low) was 0.989. It also gave a normalized growth (locus YOR270C, strain vph1, active compounds read low) of 0.981, a normalized growth (locus YOR290C, strain snf2, active compounds read low) of 0.976 and a normalized growth (locus YPL051W, strain arl3, active compounds read low) of 0.975. It also gave a normalized growth (locus YPL078C, strain atp4, active compounds read low) of 0.949, a normalized growth (locus YPL106C, strain sse1, active compounds read low) of 1.01 and a normalized growth (locus YPL240C, strain hsp82, active compounds read low) of 0.987.
